Screening data from PubChem BioAssay.
The list is not random: actives were taken first. Their share in the collection is about 12%.
PLK1 PBD block: inhibitors of human PLK1 polo-box domain binding | P53350 | Plk1 PBD binding of FITC phosphopeptide, fluorescence polarization | Potency, µM, most hits filed as inhibitors | 360,000 compounds, 2.8% hits; also: series mostly up to about 57 µM; nearly all actives have a fitted effect of over 65% in size
JMJD2A Tudor inh: inhibitors of human JMJD2A Tudor domain. O75164. AlphaScreen JMJD2A-Tudor / H3K4me3 peptide binding. Potency, µM (highest dose often 114 µM), most hits filed as inhibitors. 390,000 compounds, 4.4% hits. AID 504339; also: nearly all actives have a fitted effect of over 50% in size
HP1b chromo inh: blocks HP1-beta chromodomain binding to methylated histone tails | P83916 | AlphaScreen HP1-beta / biotin-H3K9me3 peptide binding | Potency, µM (doses to about 114 µM), actives largely listed as inhibitors | 390,000 compounds, 0.56% hits; also: nearly all actives have a fitted effect of over 70% in size
Target sequence (P83916 whole entry, looked up): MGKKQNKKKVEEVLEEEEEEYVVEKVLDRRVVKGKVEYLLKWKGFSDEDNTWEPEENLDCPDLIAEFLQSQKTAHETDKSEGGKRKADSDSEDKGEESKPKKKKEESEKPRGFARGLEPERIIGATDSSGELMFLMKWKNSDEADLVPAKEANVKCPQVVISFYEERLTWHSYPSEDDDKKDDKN
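AlphaScreen: HP1-beta (50 nM) preformed 30 min with biotin-H3(1-18)K9me3 peptide (50 nM) in PBS pH 7.4, 0.01% Tween-20. Compound added for 30 min at RT, then streptavidin donor/nickel chelate acceptor beads (10 ug/mL) for 30 min.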
G9a inh: G9a (human) methyltransferase inhibition | G9a H3K9 monomethylation, AlphaScreen, 2 h | Potency, µM (titrated, usually from 102 µM), usual class: inhibitors | Q96KQ7 | 350,000 compounds, 8.8% hits | AID 504332; also: nearly all actives have a fitted effect of over 75% in size
Target sequence (Q96KQ7 913-1193 limits assumed): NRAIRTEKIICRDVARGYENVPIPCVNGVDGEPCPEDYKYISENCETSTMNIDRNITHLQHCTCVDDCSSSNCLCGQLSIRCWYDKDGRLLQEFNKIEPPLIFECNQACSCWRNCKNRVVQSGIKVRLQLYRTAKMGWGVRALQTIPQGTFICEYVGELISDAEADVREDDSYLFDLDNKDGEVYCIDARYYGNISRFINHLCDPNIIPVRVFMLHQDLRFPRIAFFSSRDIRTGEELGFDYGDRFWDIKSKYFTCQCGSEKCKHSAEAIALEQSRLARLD
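AlphaScreen read-out: biotin-H3K9 peptide (500 nM) methylation by 20 nM enzyme with 20 uM SAM, 2 h at room temperature after 15 min compound preincubation; anti-monomethyl H3K9 antibody plus donor/acceptor beads, 10 min dark.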
PI5P4K alpha inh: blocks human PI5P4K alpha kinase activity; 330,000 compounds, 1.2% hits; PI5P4Kalpha enzyme, ADP-Glo luminescence, 60 min; stronger effect = lower value; P48426; max response, %; AID 652105; active = max response of -50% or lower; inconclusive = between -30% and -50%; inactive = -30% or higher; also: value at the top dose of about 77 µM
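qHTS, 1536-well: enzyme/substrate mix, compound by pin tool, 5 microM ATP final; RT 60 min; ADP-Glo reagents 1 (45 min) then 2 (30 min); luminescence.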
BAZ2B inh: blocks human BAZ2B; Q9UIF8; AlphaScreen BAZ2B-H3K14Ac peptide displacement; Potency, µM (titrated, usually from 114 µM), hits mostly inhibitors; 360,000 compounds, 4.4% hits; also: nearly all actives have a fitted effect of over 60% in size
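Multi-concentration screen (max 110 uM) measuring displacement of acetylated histone H3 peptide from BAZ2B by AlphaScreen, using 50 nM protein, 50 nM peptide and 10 ug/mL streptavidin donor plus Ni-chelate acceptor beads.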
A number is an active result; [ ] = remark or other dose. Unless noted, calls follow the shape of the dose curve; as a rule, active = well fitted curve in the direction sought with a large enough effect; inconclusive = small, poorly fitted or top-dose-only effect, or another doubt; inactive = no such curve, though single readings can be large; an effect the other way counts as inactive or inconclusive.

How did Cc1ccccc1CS(=O)(=O)Cc1ccc(C(=O)NCc2ccc(F)cc2)o1 do in these assays?
JMJD2A Tudor inh: inactive; HP1b chromo inh: inactive; G9a inh: inactive; BAZ2B inh: inactive

Results for CCN(CC(=O)Nc1ccc(NC(C)=O)cc1)C(=O)c1cccc(N2C(=O)c3ccccc3C2=O)c1 ?
PLK1 PBD block: inactive; JMJD2A Tudor inh: inactive; HP1b chromo inh: inactive; PI5P4K alpha inh: inactive

Results for CCOC(=O)Cc1csc(N/N=C\c2cccc(Br)c2)n1 ?
PLK1 PBD block: 23.8µM; JMJD2A Tudor inh: 28.2µM; HP1b chromo inh: inactive; G9a inh: inactive[0.0925 µM]; PI5P4K alpha inh: inactive; BAZ2B inh: inactive

How did O=C(Nc1ccc(C2=NCCN2)cc1)c1ccc(C(=O)Nc2ccc(C3=NCCN3)cc2)c(Cl)c1 do in these assays?
PLK1 PBD block: inactive; JMJD2A Tudor inh: 56µM; HP1b chromo inh: inconclusive; G9a inh: 25µM; PI5P4K alpha inh: inactive; BAZ2B inh: inactive

Results for Cc1cc(C)cc(NC(=O)C(=O)NCC(c2cccnc2)N2CCc3ccccc32)c1 (stereo unspecified) ?
JMJD2A Tudor inh: inactive; HP1b chromo inh: inactive; G9a inh: inactive; BAZ2B inh: inactive

What do the screens show for `CCN(CC)CCOC(=O)C(Cc1cccc2ccccc12)CC1CCCO1` (stereo unspecified)?
PLK1 PBD block: inactive; JMJD2A Tudor inh: 20µM; HP1b chromo inh: inconclusive; G9a inh: inactive; PI5P4K alpha inh: inactive; BAZ2B inh: 50µM

Results for CCOc1cccc(C(=O)NC(=S)Nc2ccc3c(c2)OCCO3)c1 ?
PLK1 PBD block: inactive; JMJD2A Tudor inh: inconclusive; HP1b chromo inh: inconclusive; G9a inh: 40µM; PI5P4K alpha inh: inactive; BAZ2B inh: inconclusive

What do the screens show for `COc1ccc(N2CCN(C(=O)CC(C)S(=O)(=O)c3ccc4c(c3)NC(=O)CO4)CC2)cc1` (stereo unspecified)?
PLK1 PBD block: inconclusive; JMJD2A Tudor inh: inactive; HP1b chromo inh: inactive; PI5P4K alpha inh: inactive; BAZ2B inh: inactive

Results for COc1ccc(NS(=O)(=O)c2csc(C(=O)N3CCCC3)c2)c(OC)c1 ?
PLK1 PBD block: inactive; JMJD2A Tudor inh: inactive; HP1b chromo inh: inactive; PI5P4K alpha inh: inactive; BAZ2B inh: inactive

How did Cc1ccc(S(=O)(=O)N2CCN(C(=O)CCc3c[nH]c4ccccc34)CC2)c(C)c1 do in these assays?
PLK1 PBD block: inactive; JMJD2A Tudor inh: inactive; HP1b chromo inh: inactive; G9a inh: 8.9µM; PI5P4K alpha inh: inactive; BAZ2B inh: inactive

How did CCOC(=O)c1ccc(N2CCCCC2)c(NS(=O)(=O)c2ccc(C)cc2)c1 do in these assays?
PLK1 PBD block: inactive; JMJD2A Tudor inh: inactive; HP1b chromo inh: inactive; G9a inh: inactive; PI5P4K alpha inh: inactive; BAZ2B inh: inactive

What do the screens show for `COC(=O)c1ccc(CN2CCN(CC=C(C)C)C(CCO)C2)cc1` (stereo unspecified)?
PLK1 PBD block: inactive; JMJD2A Tudor inh: inactive; HP1b chromo inh: inactive; G9a inh: 45µM; PI5P4K alpha inh: inactive; BAZ2B inh: inconclusive

What do the screens show for `c1nc(NCCN2CCOCC2)c2sc3nc(N4CCOCC4)c4c(c3c2n1)CCC4`?
PLK1 PBD block: inactive; JMJD2A Tudor inh: inactive; HP1b chromo inh: inactive; G9a inh: 50µM; PI5P4K alpha inh: inactive; BAZ2B inh: inactive

Results for CC(=O)c1nnn(-c2ccc([N+](=O)[O-])cc2C)c1C ?
PLK1 PBD block: 24µM; JMJD2A Tudor inh: inactive[11.4 µM]; HP1b chromo inh: inconclusive; G9a inh: inactive; PI5P4K alpha inh: inactive; BAZ2B inh: inactive

What do the screens show for `N#Cc1c(N)nc2c3c(sc(=N)c2c1N)NC(=O)CC3c1c(F)cccc1Cl` (stereo unspecified)?
PLK1 PBD block: inactive; JMJD2A Tudor inh: inactive; HP1b chromo inh: inactive; G9a inh: inactive[0.0925 µM]; PI5P4K alpha inh: -67; BAZ2B inh: inconclusive

Results for CC(C)c1onc(C(=O)Nc2ccc3c(c2)OCO3)c1[N+](=O)[O-] ?
PLK1 PBD block: inactive; JMJD2A Tudor inh: inactive; HP1b chromo inh: inactive; G9a inh: inconclusive; PI5P4K alpha inh: inactive; BAZ2B inh: inactive

What do the screens show for `CCCCn1c(N)c(N(CCOC)C(=O)C(C)Oc2ccc(Cl)cc2)c(=O)[nH]c1=O` (stereo unspecified)?
PLK1 PBD block: inactive; JMJD2A Tudor inh: inactive; HP1b chromo inh: inactive; G9a inh: inconclusive; PI5P4K alpha inh: inactive; BAZ2B inh: inactive

How did CC1=C(C(=O)Nc2ccc(C)cc2C)C(c2sccc2C)n2ncnc2N1 (stereo unspecified) do in these assays?
JMJD2A Tudor inh: inactive; HP1b chromo inh: inactive; G9a inh: inactive; BAZ2B inh: inactive

How did CCC(=O)N1CCCC(C)(C(=O)Nc2ccc(C)c(C)c2)C1 (stereo unspecified) do in these assays?
PLK1 PBD block: inactive; PI5P4K alpha inh: inactive
